High-throughput results deposited in PubChem by several laboratories.
PfHsp40 rescue: rescue of yeast from PfHsp40 toxicity, primary screen, S. cerevisiae, ATP luminescence; growth rescue, % at 12.5 µM; hit rate 0.68% among 340,000; S. cerevisiae expressing PfHsp40, growth rescue; in the data active = growth rescue above about 28%, passing the limit was not always enough; inconclusive = no clear call, values can overlap the other calls;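 also: yeast W303a lacking pdr1 and pdr3 grown in galactose medium; growth measured after three days at 30 °C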
MazF activator: activators of E. coli MazEF toxin-antitoxin RNase, primary screen, biochemical, fluorescence, uHTS | FAM/BHQ RNA-DNA oligo cleavage fluorescence, 5 h | AID 504720, 2011 | Endoribonuclease toxin MazF (Escherichia coli (strain K12)), P0AE70 | activation, % at 20 µM | hit rate 0.32% among 350,000; in the data active = activation above about 50%
Bead autofluor: compound fluorescence in toxin protease inhibitor counterscreen | compound autofluorescence counterscreen, microsphere flow cytometry; active compounds read high | fluorescence intensity (test concentration not listed) | hit rate 3.1% among 360,000; in the data active = fluorescence intensity above about 16000; inconclusive = no clear call, values can overlap the other calls
BoNT-A LC inh2: BoNT/A light chain protease inhibitors, primary screen, biochemical, flow cytometry, MLPCN library. Botulinum neurotoxin type A light chain protease (Clostridium botulinum A str. ATCC 3502). multiplex microsphere protease substrate cleavage. inhibition, % at 10 µM. hit rate 0.17% among 360,000
BoNT-F LC inh: BoNT/F light chain protease inhibitors, primary screen, biochemical, flow cytometry, MLPCN library. AID 588497, 2011. inhibition, % at 10 µM. Multiplex microsphere protease cleavage assay. hit rate 0.22% among 360,000. Botulinum neurotoxin type F light chain protease (Clostridium botulinum); in the data active = inhibition above about 35%, passing the limit was not always enough; inconclusive = no clear call, values can overlap the other calls
Anthrax LF prot: Bacillus anthracis LF protease inhibitors, primary screen, biochemical, multiplex microsphere, MLPCN library | multiplex microsphere protease cleavage assay | AID 588501, 2011 | hit rate 0.12% among 360,000 | Lethal factor (Bacillus anthracis), P15917 | inhibition, % at 10 µM
Target sequence (P15917 whole entry, looked up): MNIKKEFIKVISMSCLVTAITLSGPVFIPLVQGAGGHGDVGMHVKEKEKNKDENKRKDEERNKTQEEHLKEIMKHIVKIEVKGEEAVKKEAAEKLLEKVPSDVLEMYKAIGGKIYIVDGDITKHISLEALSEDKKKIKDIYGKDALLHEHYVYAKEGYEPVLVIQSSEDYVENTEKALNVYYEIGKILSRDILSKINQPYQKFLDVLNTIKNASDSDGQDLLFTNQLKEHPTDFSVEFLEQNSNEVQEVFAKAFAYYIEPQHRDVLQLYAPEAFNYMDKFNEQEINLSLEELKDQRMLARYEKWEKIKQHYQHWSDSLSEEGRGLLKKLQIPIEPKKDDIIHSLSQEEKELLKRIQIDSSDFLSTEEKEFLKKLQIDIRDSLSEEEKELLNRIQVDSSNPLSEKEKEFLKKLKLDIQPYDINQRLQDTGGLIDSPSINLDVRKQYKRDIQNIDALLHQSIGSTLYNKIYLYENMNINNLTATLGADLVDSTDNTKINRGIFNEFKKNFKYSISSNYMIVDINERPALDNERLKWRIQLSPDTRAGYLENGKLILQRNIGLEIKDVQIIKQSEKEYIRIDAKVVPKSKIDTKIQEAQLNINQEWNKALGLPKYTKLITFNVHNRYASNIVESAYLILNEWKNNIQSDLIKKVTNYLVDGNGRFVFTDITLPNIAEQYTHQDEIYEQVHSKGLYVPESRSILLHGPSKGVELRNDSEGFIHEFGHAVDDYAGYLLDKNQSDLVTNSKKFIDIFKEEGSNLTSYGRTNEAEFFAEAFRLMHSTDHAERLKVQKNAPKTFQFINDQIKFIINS
Hits are given with their value; - = inactive; ? = inconclusive; . = no result given. An excerpt weighted towards active compounds, which were near 4.3% of everything screened. Rule as the data show it, unless noted: active = inhibition above about 30%; inconclusive = no clear call, values can overlap the other calls; inactive = below that.

SMILES	PfHsp40 rescue	MazF activator	Bead autofluor	BoNT-A LC inh2	BoNT-F LC inh	Anthrax LF prot
COC(=O)C1=C(C)N=C2SCCC(=O)N2C1c1ccc(C(=O)OC)cc1 (stereo unspecified)	-	-	24822	-	-	-
C=CCN(CC=C)S(=O)(=O)c1ccc(NC(=S)NC(=O)c2ccco2)cc1	55.3	-	-	-	-	-
Cc1cc(C)c(S(=O)(=O)Nc2ccc(O)c(Sc3ncn[nH]3)c2)cc1C	-	-	-	-	-	-
COc1ccc(COC(=O)C2CCN(S(=O)(=O)c3cccs3)CC2)cc1	-	-	-	-	-	-
CC1CCC(NC(=O)Cn2c(=O)[nH]c3ccsc3c2=O)CC1 (stereo unspecified)	-	-	?	?	?	?
O=C(NC1=NCCS1)c1csc2ccccc12	50	-	-	-	-	-
Cc1nnc2c3ccccc3c(-c3cccc4ccccc34)nn12	-	-	19934	?	-	-
c1ccc2c(c1)ccc1[nH]c3c(c12)CCCC3	-	-	-	-	-	-
CC(C)c1ccc(OCC(=O)Nc2c3c(nn2C(C)(C)C)CS(=O)(=O)C3)cc1	-	-	?	?	?	-
Cc1cc(=O)oc2cc(OCc3ccc(C(=O)OCC(=O)Nc4ccc(N(C)C)cc4)cc3)ccc12	-	-	-	-	-	-
CC(C)CC1C(=O)N(Cc2cn(CCC3OCCCO3)nn2)CCS(=O)(=O)N1Cc1ccc(-c2cccc(N(C)C)c2)cc1 (stereo unspecified)	.	-	-	-	-	-
CCCSc1nc2sc3c(c2c(=O)[nH]1)CCN(Cc1ccccc1)C3	-	-	-	32	?	-
O=C(CCS(=O)(=O)c1ccc(Br)cc1)N1CCN(c2ccc(F)cc2)CC1	-	-	-	-	-	-
Oc1c(Br)cc(Br)cc1/C=N/NC(=S)N[C@H]1CC2C=CC1C2 (stereo partly specified)	78	-	.	.	.	.
CC(C)c1ccc(NC(=O)CCc2ccccc2)cc1	-	-	-	-	-	-
COc1ccc(-c2c(NC(=O)CC(C)C)n(C)c3ccccc3c2=O)cc1OC	-	-	-	-	-	33
CC12CC3CC(C)(C1)CC(C(=O)NCc1ccncc1)(C3)C2	-	-	-	-	-	-
O=C(COc1ccc(S(=O)(=O)N2CCCC2)cc1)NCC1CCCO1 (stereo unspecified)	-	-	-	-	-	-
COc1cc2nc(N3CCNCC3)nc(N)c2cc1OC	186	-	17344	-	-	-
N#CC(c1ccccn1)(c1ncc(C(F)(F)F)cc1Cl)N1CCOCC1 (stereo unspecified)	-	-	22287	?	-	-
COc1ccc(OC)c(CNc2ccc(F)c(Cl)c2)c1	38.2	-	-	-	-	-
O=C(Cn1c(=O)[nH]c2ccsc2c1=O)NC1CCCCCC1	-	-	23444	?	-	-
O=c1[nH]c(=O)n(Cc2ccco2)c2c1C(C(F)(F)F)(C(F)(F)F)N=C(CCc1ccccc1)N2	-	-	-	-	-	-
Cc1nc(N2CCOCC2)sc1C=O	-	-	-	-	-	-
COc1ccc(-c2noc(C3CCCN(S(=O)(=O)c4cccc(Cl)c4C)C3)n2)cc1OC (stereo unspecified)	-	-	17219	-	-	-
SMILES	PfHsp40 rescue	MazF activator	Bead autofluor	BoNT-A LC inh2	BoNT-F LC inh	Anthrax LF prot
CC(C)c1nc(SCC(=O)N2CCCC2)c2ccccc2n1	-	-	22830	?	-	-
CC(=O)c1cccc(OCC(=O)N(C)CC(=O)NCc2ccco2)c1	-	-	-	-	-	-
c1coc(CNc2c3c(nc4ncnn24)CCCC3)c1	-	-	-	-	-	-
CCOC(=O)N1CCN(c2nc(C)c3c(n2)CC(C)CC3=O)CC1 (stereo unspecified)	-	-	23668	-	-	-
S=C(NCc1cccs1)Nc1cccc(Cl)c1	-	-	18567	-	-	-
Cc1ccc(C(=O)NCCNS(=O)(=O)c2ccccc2)cn1	-	-	-	-	-	-
